Reference: PubChem BioAssay (NCI)
Compounds without any hit were thinned out: in the full panel of roughly 83,000, 20% have a hit.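 Treatment: one concentration, 48 hours, 96-well format. Scoring: percent growth, with anything below 10 considered active.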 Unmarked numbers belong to inactive results. Active and inactive are the calls of the source.

Legend:
Test in all cases: NCI-60 one-dose screen, 48 h (100 = growth as untreated, 0 = no growth, -100 = all killed)
Conditions in all cases: 10 µM unless noted
HCT-15 colon = test system: HCT-15 colon
HT29 colon = test system: HT29 colon
SNB-75 CNS = test system: SNB-75 CNS
SNB-19 CNS = test system: SNB-19 CNS
U251 CNS = test system: U251 CNS
PC-3 prostate = test system: PC-3 prostate
SK-MEL-5 melanoma = test system: SK-MEL-5 melanoma
UACC-62 melanoma = test system: UACC-62 melanoma
LOX IMVI melanoma = test system: LOX IMVI melanoma
SK-MEL-28 melanoma = test system: SK-MEL-28 melanoma

SMILES | growth (HCT-15 colon) | growth (HT29 colon) | growth (SNB-75 CNS) | growth (SNB-19 CNS) | growth (U251 CNS) | growth (PC-3 prostate) | growth (SK-MEL-5 melanoma) | growth (UACC-62 melanoma) | growth (LOX IMVI melanoma) | growth (SK-MEL-28 melanoma)
O=C(CSc1nnc(-c2ccc(-c3nc4ccccc4[nH]3)cc2)o1)Nc1ccc(Br)cc1 | 17.5% | 22.6% | 63.3% | -46.2% (active) | -81.6% (active) | 12.4% | 21.6% | 30.5% | -85.5% (active) | -63.6% (active)
O=C(NNC(=S)NC(=O)c1ccccc1)c1ccc(OCc2nc3ccc(Cl)cc3[nH]2)cc1 | -75.1% (active) | -6.38% (active) | -17.8% (active) | -12.9% (active) | -71.4% (active) | 2.48% (active) | -73.4% (active) | -88.4% (active) | -92.2% (active) | -82.7% (active)
FC(F)(F)c1cc2c(Cl)ncnc2n1CCN1CCOCC1 | 2.39% (active) | 81.2% | 53.5% | 43.4% | 78.5% | 88.2% | 88.2% | 64.7% | -12.7% (active) | 74.1%
CCOc1ccccc1[C@H]1C(C(=O)c2ccc(Cl)cc2)C2(N[C@@H]1c1ccccc1)C(=O)Nc1ccccc12 (stereo not given in full) | 7.49% (active) | -0.161% (active) | 46.9% | 27% | 29.9% | 7.19% (active) | -90.7% (active) | -4.32% (active) | -48.1% (active) | 40.8%
Cc1ccc(Cl)cc1NC(=O)Nc1nc2ccc([N+](=O)[O-])cc2s1 | -4.98% (active) | -18.9% (active) | -26.6% (active) | 7.85% (active) | -26.6% (active) | 2.69% (active) | -81.1% (active) | -15.4% (active) | -21.1% (active) | -17% (active)
COc1ccc(/C=C/C(=O)c2ccc(OC)c(S(N)(=O)=O)c2)c(C(F)(F)F)c1 | -52% (active) | 6.34% (active) | 37.6% | -28.6% (active) | -64.7% (active) | 11.2% | 18.9% | 30.6% | -93% (active) | 35.5%
